# Measured values reported in PubChem BioAssay (NCATS).
# Results filed as inconclusive are left out. Values without a mark were called inactive. The source made the active and inactive calls. Calls follow the shape of the dose curve; as a rule, active = well fitted curve in the direction sought with a large enough effect; inconclusive = small, poorly fitted or top-dose-only effect, or another doubt; inactive = no such curve, though single readings can be large; an effect the other way counts as inactive or inconclusive.
# Molecular target: Aldehyde dehydrogenase, mitochondrial (Homo sapiens) (UniProt P05091)
# Assay: qHTS for Inhibitors of the Aldehyde Dehydrogenase Family (ALDH2) Primary screen (AID 2061308);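 also: plate controls were vehicle for no effect and reference inhibitor for full effect; nearly all actives have a fitted effect of over 55% in size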
# Conditions: ALDH2 enzyme inhibition qHTS, 1536-well; series mostly up to 56 µM; activity change, negative = inhibition: at the top concentration
SMILES,"activity change, negative = inhibition",Potency
Cc1cc(-c2nnc3n2CCCCCC3)c(C)n1-c1ccccc1,-4.67%,–
O=C([C@H](Cc1ccc(O[S+](=O)([O-])c2cccc3cnccc23)cc1)N[S+](=O)([O-])c1cccc2cnccc12)N1CCN(Cc2ccccc2)CC1,-22.1%,–
CCCn1c(-c2ccc(F)cc2)nc2c(NCCCN3CCOCC3)nc(C)nc21,12.1%,–
CCOC(=O)c1c(-c2ccc(OC)cc2)csc1NC(=O)C1CCCO1 (stereo not given),-21.4%,–
COc1ccc2cc3cc(C(=O)Nc4ccc(F)cc4)sc3nc2c1,-2.94%,–
Cc1ccc(OCCn2c(CCNC(=O)C3CC3)nc3ccccc32)cc1,-1.99%,–
CS(=O)(=O)c1ccc(C(=O)OCC#CCSc2nnc(-c3cccc4ccccc34)o2)cc1,-0.623%,–
COc1ccc(C2=Nn3c(nnc3-c3ccccc3F)SC2)cc1OC1CCCC1,11.7%,–
CNc1oc(-c2ccc3cnccc3c2)nc1C#N,-3.12%,–
Cc1ccc(S(=O)(=O)Nc2ccccc2C(=O)Nc2nc(-c3ccccc3)cs2)cc1,–,inactive
Cc1cc(-c2cnc(N)c3c(-c4ccc5scnc5c4)csc23)n(C)n1,-4.37%,–
N#CN1CCC(NC(=O)c2ccc(F)cc2)CC1,12.4%,–
Cc1ccccc1NC(=O)CN1C(=O)N/C(=C\c2cccn2-c2cccc(C(=O)O)c2)C1=O,–,inactive
O=C(/C=C/n1cnc(-c2cc(C(F)(F)F)cc(C(F)(F)F)c2)n1)NNc1cnccn1,-1.93%,–
Fc1cnc(-c2ccccc2C(F)F)nc1NCc1ccc(-c2ccn[nH]2)cc1,-15.2%,–
OC1C=C2C3CN(Cc4cc5c(cc43)OCO5)C2CC1O (stereo not given),1.35%,–
O=C(Nc1cncc(-c2cccnc2)c1)c1cccs1,-12.6%,–
CC1=C(C(=O)Nc2ccc(Cl)cc2)C(c2ccccc2Br)N=C(Nc2nc3ccccc3o2)N1 (stereo not given),-8.65%,–
Cc1ccc(NS(=O)(=O)c2cc3c(cc2Cl)CCC(=O)N3)cc1C,–,inactive
COc1ccccc1C1=Nn2c(COc3ccccc3)nnc2SC1,–,inactive

SMILES,"activity change, negative = inhibition",Potency
O=C(Nc1ccc(-c2nc3ccccc3[nH]2)cc1)c1ccncc1,-4.06%,–
O=C1CCCC2=C1C(c1[nH]ncc1Cl)NC(=NCCc1ccc(O)cc1)N2 (stereo not given),6.64%,–
COc1cccc(C2c3c(ncn(-c4ccccc4OC)c3=N)Oc3ccc4ccccc4c32)c1 (stereo not given),15.4%,–
Cc1cc(C)nc(NC(=S)N2CCN(c3ccc(C(F)(F)F)cc3[N+](=O)[O-])CC2)c1,-0.0668%,–
COc1cccc(-c2csc(N3CCC(C(N)=O)CC3)n2)c1,1.55%,–
CC(=O)NCc1cc(Cl)c2cccnc2c1O,2.63%,–
O=C(/C=C/c1cccc(Cl)c1)Nc1cccc([S+](=O)([O-])Nc2ccccc2F)c1,-15.6%,–
Cc1ccc(NS(=O)(=O)c2cc3c(cc2Cl)CCC(=O)N3)cc1Cl,–,inactive
Cn1nnnc1Sc1ncnc2scc(-c3ccc(N)cc3)c12,-1.41%,–
COc1cc(O)c(C(CC(=O)N2CCCC(c3nc4ccccc4o3)C2)c2ccc3c(c2)OCO3)c(OC)c1 (stereo not given),-1.43% [at 114 µM],–
CC(C)(C)N[S+](=O)([O-])c1cccc(-c2nnc(SCC(=O)Nc3ccc(C(=O)O)cc3)n2-c2ccccc2)c1,-16.4%,–
O=C(c1ccccc1O)N(Cc1cccs1)Cc1cccs1,8.93%,–
Cc1cc(C)nc(NC(=S)N2CCN(c3cc(C(F)(F)F)nc4ccccc34)CC2)c1,5.26%,–
O=C1CCCC2=C1C(c1[nH]ncc1Cl)N=C(Nc1ccccc1)N2 (stereo not given),-0.707%,–
C/C=C(\C)C(=O)O[C@H]1C=C(CO)C(=O)[C@H](OC(C)=O)[C@H]1C(C)C,-16%,–
Cc1ccc(OCCn2c(CCNC(=O)/C=C/c3ccccc3Cl)nc3ccccc32)cc1,-9.88%,–
Cc1ccc(S(=O)(=O)Nc2cnccc2C(=O)Nc2ccccc2)cc1,13.3%,–
Cc1ccc(OCCn2c(CCNC(=O)c3ccsc3)nc3ccccc32)cc1,-9.33%,–
CN(C)CC(=O)NC1CCCc2c1cnn2-c1ccc(F)cc1F (stereo not given),-7.92%,–
CN1CCN(c2ccc(Nc3nc(-c4ccncc4)nc4ccccc34)cc2F)CC1,-8.14%,–

# Molecular target: Retinaldehyde dehydrogenase 3 (Homo sapiens) (UniProt P47895)
# Assay: qHTS for Inhibitors of the Aldehyde Dehydrogenase Family (ALDH1A3) Primary screen (AID 2061315);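 also: plate controls were DMSO vehicle for no effect and reference inhibitor for full effect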
# Conditions: ALDH inhibition qHTS; series mostly up to 56 µM; activity change, negative = inhibition: at the top concentration
SMILES,"activity change, negative = inhibition",Potency
Cc1cc(-c2nnc3n2CCCCCC3)c(C)n1-c1ccccc1,9.67%,–
O=C([C@H](Cc1ccc(O[S+](=O)([O-])c2cccc3cnccc23)cc1)N[S+](=O)([O-])c1cccc2cnccc12)N1CCN(Cc2ccccc2)CC1,3.78%,–
CCCn1c(-c2ccc(F)cc2)nc2c(NCCCN3CCOCC3)nc(C)nc21,-0.662%,–
CCOC(=O)c1c(-c2ccc(OC)cc2)csc1NC(=O)C1CCCO1 (stereo not given),15.1%,–
COc1ccc2cc3cc(C(=O)Nc4ccc(F)cc4)sc3nc2c1,-5.22%,–
Cc1ccc(OCCn2c(CCNC(=O)C3CC3)nc3ccccc32)cc1,-0.758%,–
CS(=O)(=O)c1ccc(C(=O)OCC#CCSc2nnc(-c3cccc4ccccc34)o2)cc1,1.8%,–
COc1ccc(C2=Nn3c(nnc3-c3ccccc3F)SC2)cc1OC1CCCC1,-11.8%,–
CNc1oc(-c2ccc3cnccc3c2)nc1C#N,-11.9%,–
Cc1ccc(S(=O)(=O)Nc2ccccc2C(=O)Nc2nc(-c3ccccc3)cs2)cc1,–,inactive
Cc1cc(-c2cnc(N)c3c(-c4ccc5scnc5c4)csc23)n(C)n1,-3.3%,–
N#CN1CCC(NC(=O)c2ccc(F)cc2)CC1,-2.22%,–
Cc1ccccc1NC(=O)CN1C(=O)N/C(=C\c2cccn2-c2cccc(C(=O)O)c2)C1=O,–,inactive
O=C(/C=C/n1cnc(-c2cc(C(F)(F)F)cc(C(F)(F)F)c2)n1)NNc1cnccn1,32.6%,–
Fc1cnc(-c2ccccc2C(F)F)nc1NCc1ccc(-c2ccn[nH]2)cc1,-4.49%,–
OC1C=C2C3CN(Cc4cc5c(cc43)OCO5)C2CC1O (stereo not given),4.89%,–
O=C(Nc1cncc(-c2cccnc2)c1)c1cccs1,-19.7%,–
CC1=C(C(=O)Nc2ccc(Cl)cc2)C(c2ccccc2Br)N=C(Nc2nc3ccccc3o2)N1 (stereo not given),7.4%,–
Cc1ccc(NS(=O)(=O)c2cc3c(cc2Cl)CCC(=O)N3)cc1C,–,inactive
COc1ccccc1C1=Nn2c(COc3ccccc3)nnc2SC1,–,inactive

SMILES,"activity change, negative = inhibition",Potency
O=C(Nc1ccc(-c2nc3ccccc3[nH]2)cc1)c1ccncc1,-8.04%,–
O=C1CCCC2=C1C(c1[nH]ncc1Cl)NC(=NCCc1ccc(O)cc1)N2 (stereo not given),15.1%,–
COc1cccc(C2c3c(ncn(-c4ccccc4OC)c3=N)Oc3ccc4ccccc4c32)c1 (stereo not given),1.77%,–
Cc1cc(C)nc(NC(=S)N2CCN(c3ccc(C(F)(F)F)cc3[N+](=O)[O-])CC2)c1,12.2%,–
COc1cccc(-c2csc(N3CCC(C(N)=O)CC3)n2)c1,-4.75%,–
CC(=O)NCc1cc(Cl)c2cccnc2c1O,-4.15%,–
O=C(/C=C/c1cccc(Cl)c1)Nc1cccc([S+](=O)([O-])Nc2ccccc2F)c1,9.6%,–
Cc1ccc(NS(=O)(=O)c2cc3c(cc2Cl)CCC(=O)N3)cc1Cl,–,inactive
Cn1nnnc1Sc1ncnc2scc(-c3ccc(N)cc3)c12,0.881%,–
COc1cc(O)c(C(CC(=O)N2CCCC(c3nc4ccccc4o3)C2)c2ccc3c(c2)OCO3)c(OC)c1 (stereo not given),11.7% [at 114 µM],–
CC(C)(C)N[S+](=O)([O-])c1cccc(-c2nnc(SCC(=O)Nc3ccc(C(=O)O)cc3)n2-c2ccccc2)c1,9.25%,–
O=C(c1ccccc1O)N(Cc1cccs1)Cc1cccs1,4.78%,–
Cc1cc(C)nc(NC(=S)N2CCN(c3cc(C(F)(F)F)nc4ccccc34)CC2)c1,14.4%,–
O=C1CCCC2=C1C(c1[nH]ncc1Cl)N=C(Nc1ccccc1)N2 (stereo not given),1.66%,–
C/C=C(\C)C(=O)O[C@H]1C=C(CO)C(=O)[C@H](OC(C)=O)[C@H]1C(C)C,-12%,–
Cc1ccc(OCCn2c(CCNC(=O)/C=C/c3ccccc3Cl)nc3ccccc32)cc1,-1.91%,–
Cc1ccc(S(=O)(=O)Nc2cnccc2C(=O)Nc2ccccc2)cc1,7.39%,–
Cc1ccc(OCCn2c(CCNC(=O)c3ccsc3)nc3ccccc32)cc1,4.66%,–
CN(C)CC(=O)NC1CCCc2c1cnn2-c1ccc(F)cc1F (stereo not given),-5.32%,–
CN1CCN(c2ccc(Nc3nc(-c4ccncc4)nc4ccccc34)cc2F)CC1,-10%,–
